According to PubChem BioAssay (NCATS):
Results filed as inconclusive are left out. A call without a number means that no potency is given here. Calls of active or inactive are those of the source. Unless noted, calls follow the shape of the dose curve; as a rule, active = well fitted cell-killing curve with a large enough effect; inconclusive = small, poorly fitted or top-dose-only effect; inactive = flat fitted curve, though single readings scatter.

Tests used:
[1] = Cell Viability - LYMP2-002 (AID 977);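 also: series mostly up to about 92 µM; compound exposure lasted 24 h at 37 °C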
In short: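 Cytotoxicity is scored as concentration-dependent loss of cellular ATP in a human lymphoblastoid line after 24 hr compound treatment at 37 C. AC50 is obtained by modelling concentration-response data with the Hill equation.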

[2] = Cell Viability - LYMP2-006 (AID 978); also: series mostly up to about 92 µM; nearly all actives have a fitted effect of over 60% in size
In short: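 Human lymphoblastoid cells, 2500 per well, were preincubated 5 hr at 37 C, then exposed to compounds for 24 hr at 37 C in complete medium. Viability was read as intracellular ATP by CellTiter-Glo luminescence; AC50 from Hill-equation fits of qHTS concentration-response data.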

[3] = Cell Viability - LYMP2-007 (AID 979);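 also: cells exposed to compound for 24 h before reading; nearly all actives have a fitted effect of over 60% in size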
In short: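 Luminescent ATP signal (CellTiter-Glo) serves as the viability read-out after 24 hr compound treatment of lymphoblastoid cells in complete medium at 37 C. Concentration-response data were fitted to the Hill equation to give AC50 values.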

[4] = Cell Viability - LYMP2-008 (AID 980); also: nearly all actives have a fitted effect of over 60% in size
In short: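 qHTS, human lymphoblastoid line, 2500 cells/well; 5 hr preincubation, 24 hr compound, 37 C. CellTiter-Glo ATP luminescence. AC50 via Hill equation. Tetraoctylammonium bromide positive control.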

[5] = Cell Viability - LYMP2-010 (AID 981); also: nearly all actives have a fitted effect of over 55% in size
In short: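 Luminescent ATP signal (CellTiter-Glo) served as the viability read-out. Cells of the human lymphoblastoid line were treated with compound over a concentration range for 24 hours at 37 C, and AC50 values came from Hill-equation modeling.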

[6] = Cell Viability - LYMP2-012 (AID 982);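 also: cellular ATP by luciferase luminescence where a drop means cytotoxicity; cells exposed to compound for one day before reading; nearly all actives have a fitted effect of over 55% in size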
[7] = Cell Viability - LYMP2-014 (AID 983); also: series mostly up to about 92 µM; nearly all actives have a fitted effect of over 50% in size
In short: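 Luminescent ATP signal (CellTiter-Glo, 30 min at room temperature) serves as the viability read-out after 24 hr compound exposure at 37 C. Cells were seeded at 2500 per well and settled 5 hr beforehand.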

[8] = Cell Viability - LYMP2-018 (AID 985); also: nearly all actives have a fitted effect of over 50% in size
In short: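 Luminescent ATP signal (CellTiter-Glo, read after 30 min at room temperature) reports viable cells after 24 hr compound treatment at 37 C. Concentration-response data were fitted to the standard Hill equation for AC50.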

[9] = Cell Viability - LYMP2-020 (AID 986); also: series mostly up to about 92 µM; nearly all actives have a fitted effect of over 55% in size
In short: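 Luminescent ATP signal (CellTiter-Glo, 30 min at room temperature) is the read-out after 24 h compound treatment of lymphoblastoid cells at 37 C. AC50 values come from Hill-equation fits across concentrations.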

[10] = Cell Viability - LYMP2-022 (AID 987); also: nearly all actives have a fitted effect of over 55% in size
In short: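 qHTS: human lymphoblastoid cells 2500/well; 5 hr 37 C; cpd added; 24 hr 37 C; CellTiter-Glo, 30 min RT; luminescence. AC50 via Hill fit; tetraoctylammonium bromide positive ctrl.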

[11] = Cell Viability - LYMP2-024 (AID 988); also: nearly all actives have a fitted effect of over 60% in size
In short: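 Steps: seed 2500 cells/well, 5 hr 37 C; add compound, 24 hr 37 C; add CellTiter-Glo, 30 min room temperature; read luminescence. AC50 derived by Hill modelling of concentration-dependent ATP loss.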

[12] = Cell Viability - LYMP2-026 (AID 989); also: nearly all actives have a fitted effect of over 50% in size
In short: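 Luminescent ATP signal (CellTiter-Glo, 30 min room temperature) measures viable lymphoblastoid cells after 24 hr compound treatment at 37 C. Decreased ATP reflects acute toxicity; AC50 values come from Hill-equation modeling.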

[13] = Cell Viability - LYMP1-002 - Assay at 24 hr (AID 993)
In short: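 Cells plated 2500/well, 5 hr 37 C; compounds added, 24 hr 37 C; CellTiter-Glo added, 30 min RT; luminescence read. Tetraoctylammonium bromide positive control. Hill-equation AC50.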

[14] = Cell Viability - LYMP1-002 - Assay at 40 hr (AID 994); also: nearly all actives have a fitted effect of over 60% in size
In short: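 Luminescent ATP signal served as the viability readout, with decreases taken as toxicity. Cells were treated with compounds across a concentration range for 40 hours at 37 C, and AC50 values came from standard Hill modeling.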

[15] = qHTS Assay for Identification of Small Molecule Inducers of Hypoxia Response (AID 2120; active = well fitted curve in the direction sought with a large enough effect in the signal ratio, with a control signal flat, not every such curve was filed as active; the % refers to the signal ratio)
In short: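 ME-180 HRE-bla cells plated in Opti-MEM/0.5% dialyzed FBS, rested 4-5 h, then dosed with compound titrations by pin tool. After 17 h at 37 degrees C, CCF4 dye loaded 2.5 h at RT; 460/530 nm ratio gave %Activity and AC50.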

[16] = molecular target: Estrogen receptor (Homo sapiens) (UniProt P03372); experiment: qHTS assay for small molecule antagonists of estrogen receptor alpha signaling (AID 588513; active = well fitted curve in the direction sought with a large enough effect in the signal ratio, with a control signal flat, not every such curve was filed as active; the % refers to the signal ratio)
In short: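 ER-alpha-UAS-bla GripTite HEK 293 cells in medium with 2% charcoal/dextran-treated FBS were preincubated 4 h at 37 C, dosed with compound (1:2 titration), stimulated with 0.5nM 17-beta-estradiol for 18 h, then read by CCF4 beta-lactamase fluorescence.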

[17] = molecular target: Estrogen receptor (Homo sapiens) (UniProt P03372); experiment: qHTS assay for small molecule agonists of estrogen receptor alpha signaling (AID 588514; calls by dose curve; also: nearly all actives have a fitted effect of over 70% in size; also: potency is read from the fitted curve at half-maximal effect)
In short: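 Cells were plated at 5000/well, incubated 4 hrs at 37 C, dosed with compound titration series, incubated 18 hrs at 37 C, loaded with CCF4 dye for 2 hrs at RT, then fluorescence was read.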

[18] = Cell Viability - LYMP2-016 (AID 984); also: nearly all actives have a fitted effect of over 55% in size
In short: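 Human lymphoblastoid cells (LYMP2-016), 2500/well in complete medium, preincubated 5 hr at 37 C, then compound-treated 24 hr at 37 C. Intracellular ATP read by CellTiter-Glo luminescence after 30 min at room temperature; AC50 from Hill-equation concentration-response fits.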

Chain of Estrogen receptor (Homo sapiens) (P03372 whole entry, looked up): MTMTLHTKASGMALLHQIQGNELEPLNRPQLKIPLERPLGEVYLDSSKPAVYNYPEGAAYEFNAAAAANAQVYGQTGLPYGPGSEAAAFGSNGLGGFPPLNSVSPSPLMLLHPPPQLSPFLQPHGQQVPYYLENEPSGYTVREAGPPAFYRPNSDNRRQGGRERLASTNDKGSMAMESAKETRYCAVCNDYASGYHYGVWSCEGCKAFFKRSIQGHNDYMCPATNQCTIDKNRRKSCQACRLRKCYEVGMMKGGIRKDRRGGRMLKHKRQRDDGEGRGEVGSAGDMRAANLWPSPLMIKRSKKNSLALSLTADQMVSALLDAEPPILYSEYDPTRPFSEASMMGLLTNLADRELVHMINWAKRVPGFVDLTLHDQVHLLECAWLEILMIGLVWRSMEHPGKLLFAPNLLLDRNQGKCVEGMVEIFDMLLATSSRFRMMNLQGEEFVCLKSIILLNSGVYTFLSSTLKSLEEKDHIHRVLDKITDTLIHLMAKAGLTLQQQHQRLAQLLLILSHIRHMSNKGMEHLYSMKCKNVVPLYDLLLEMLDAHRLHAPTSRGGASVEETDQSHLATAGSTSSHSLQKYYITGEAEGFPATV

| SMILES | Potency [1] | Potency [2] | Potency [3] | Potency [4] | Potency [5] | Potency [6] | Potency [7] | Potency [8] | Potency [9] | Potency [10] | Potency [11] | outcome [12] | Potency [13] | Potency [14] | outcome [15] | outcome [16] | Potency [17] | Potency [18] |
| --- | --- | --- | --- | --- | --- | --- | --- | --- | --- | --- | --- | --- | --- | --- | --- | --- | --- | --- |
| C[C@@H]1CC2(OC3C[C@@]4(C)C5=CC[C@H]6C(C)(C)C(O[C@@H]7OC[C@@H](O)[C@H](O)[C@H]7O)CC[C@@]67C[C@@]57CC[C@]4(C)C31)OC(O)C1(C)OC21 (some centres undefined) | inactive | inactive | inactive | inactive | inactive | inactive | inactive | inactive | inactive | inactive | inactive | inactive | inactive | inactive | inactive | inactive | inactive |  |
| CC(C)CCOC(=O)/C=C/c1ccccc1 | inactive | inactive | inactive | inactive | inactive | inactive | inactive | inactive | inactive | inactive | inactive | inactive |  | inactive | inactive | inactive | inactive |  |
| CCCCC(=O)N(C)C | inactive | inactive | inactive | inactive |  | inactive | inactive |  | inactive | inactive | inactive | inactive | inactive | inactive | inactive | inactive | inactive | inactive |
| Oc1cccc(Nc2ccccc2)c1 | inactive | inactive | inactive | inactive |  | inactive | inactive | inactive | inactive | inactive | inactive | inactive | inactive | inactive | inactive | inactive | 25.1 µM (active) | inactive |
| NC(=O)c1cccc([N+](=O)[O-])c1 | inactive | inactive | inactive | inactive |  | inactive | inactive | inactive | inactive | inactive | inactive | inactive | inactive | inactive | inactive | inactive | inactive | inactive |
| c1ccc2c(c1)ccc1ncccc12 | inactive | inactive | inactive | inactive | inactive | inactive | inactive | inactive | inactive | inactive | inactive | inactive | inactive | inactive | inactive | inactive | inactive |  |
| CC(=O)Nc1ccc(N)cc1 | inactive | inactive | inactive | inactive |  | inactive | inactive | inactive | inactive | inactive | inactive | inactive |  | inactive | inactive | inactive | inactive | inactive |
| CCc1ccccc1O | inactive | inactive | inactive |  | inactive | inactive | inactive | inactive | inactive | inactive | inactive | inactive | inactive | inactive | inactive | inactive | inactive | inactive |
| Cc1ccc(C(C)(C)C)cc1 | inactive | inactive | inactive | inactive | inactive | inactive | inactive | inactive | inactive | inactive | inactive | inactive | inactive |  | inactive | inactive | inactive |  |
